# The other results are listed elsewhere or left out. The hit rate among all sequences tested is not known here.
# Target: furin, P09958
# Experiment: furin cleavage Z-score vs untreated control; higher = more cleavage, active = 3.5 or more, inactive = 1 or less, 8 variable residues between constant flanks
# Procedure, shortened: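 Reactions of 0.01 ml ran for 7.5, 15 or 30 min in 50 mM HEPES pH 7.5 with CaCl2 and NaCl, at 1:10 enzyme:substrate. In them, purified furin acted on bead-held 8-mer peptides fused to a cDNA oligonucleotide. The cleavage Z-score was obtained by lowess-adjusting log sequencing counts of released DNA against furin-free reactions and scaling by median absolute deviation.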
# furin, P09958, sequence (P09958 whole entry): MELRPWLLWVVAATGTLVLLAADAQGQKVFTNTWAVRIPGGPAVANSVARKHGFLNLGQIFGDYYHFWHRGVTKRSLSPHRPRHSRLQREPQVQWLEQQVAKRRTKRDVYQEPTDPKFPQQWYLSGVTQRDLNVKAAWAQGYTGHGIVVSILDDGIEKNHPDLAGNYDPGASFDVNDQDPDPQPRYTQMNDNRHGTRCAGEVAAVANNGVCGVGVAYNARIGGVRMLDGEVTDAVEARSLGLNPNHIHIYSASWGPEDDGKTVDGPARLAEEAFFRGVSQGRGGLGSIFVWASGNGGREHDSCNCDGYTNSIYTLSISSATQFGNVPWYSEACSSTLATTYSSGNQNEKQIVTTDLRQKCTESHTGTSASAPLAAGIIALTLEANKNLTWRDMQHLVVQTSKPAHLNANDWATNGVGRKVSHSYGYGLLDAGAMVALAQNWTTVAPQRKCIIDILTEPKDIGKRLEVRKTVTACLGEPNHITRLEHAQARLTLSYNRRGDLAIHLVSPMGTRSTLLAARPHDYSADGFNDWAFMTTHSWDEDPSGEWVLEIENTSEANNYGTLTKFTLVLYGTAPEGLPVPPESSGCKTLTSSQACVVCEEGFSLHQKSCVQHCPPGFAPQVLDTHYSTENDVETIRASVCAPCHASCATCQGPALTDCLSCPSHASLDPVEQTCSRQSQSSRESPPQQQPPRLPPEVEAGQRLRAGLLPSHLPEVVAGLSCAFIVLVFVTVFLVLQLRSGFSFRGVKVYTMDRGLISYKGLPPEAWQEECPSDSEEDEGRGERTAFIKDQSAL
Sequence,furin cleavage Z-score (7.5 min),furin cleavage Z-score (15 min),furin cleavage Z-score (30 min)
CAFSYDTRCFAGNASASA [HC1479],-0.0881 (inactive),-0.998 (inactive),0.0108 (inactive)
CALDVVCCSMAGNASASA [HC2105],-0.768 (inactive),-1.48 (inactive),-0.867 (inactive)
CARNRRSLSGAGNASASA [FS-2577],5.26 (active),5.66 (active),6.3 (active)
CARNRRHPRSAGNASASA [FS-560],11.3 (active),13.7 (active),8.58 (active)
CARIPQAILDAGNASASA [HC330],-0.397 (inactive),0.0404 (inactive),0.351 (inactive)
CARNRRTHEFAGNASASA [FS-2048],-0.109 (inactive),-0.137 (inactive),0.595 (inactive)
CARNRRVAEAAGNASASA [FS-2049],2.16,3.37,3.98 (active)
CARNRRSILDAGNASASA [FS-2733],6.77 (active),9.44 (active),8.76 (active)
CAVGRVVLSGAGNASASA [HC1002],-0.201 (inactive),2.15,-1.8 (inactive)
CALMPQLPGIAGNASASA [HC1160],1.4,1.95,0.83 (inactive)
CAPDYNPPLVAGNASASA [HC1306],0.58 (inactive),-1.42 (inactive),-0.164 (inactive)
CADAEVVTSTAGNASASA [HC2283],-0.438 (inactive),0.612 (inactive),0.657 (inactive)
CAGNPAIASLAGNASASA [HC1052],-0.886 (inactive),-0.0897 (inactive),-0.877 (inactive)
CARPYCWHYPAGNASASA [HC402],-0.0981 (inactive),-0.342 (inactive),-1.07 (inactive)
CAMEECSQILAGNASASA [HC1744],0.778 (inactive),0.663 (inactive),0.94 (inactive)
CALCTTPCSGAGNASASA [HC1945],0.463 (inactive),-0.673 (inactive),-0.438 (inactive)
CARNRRAFGDAGNASASA [FS-2732],6.61 (active),9.22 (active),8.81 (active)
CARNRRVTRRAGNASASA [FS-2163],10.8 (active),11.8 (active),10.4 (active)
CARNRRRVCKAGNASASA [FS-2162],-0.833 (inactive),-0.214 (inactive),0.898 (inactive)
CARNRRHIEKAGNASASA [FS-2283],6.22 (active),6.56 (active),6.5 (active)
CARNSRFRCRAGNASASA [FS-3013],0.23 (inactive),0.474 (inactive),0.565 (inactive)
CAKGKWVPGAAGNASASA [HC550],0.591 (inactive),-0.0194 (inactive),1.21
CAEVVKSTWVAGNASASA [HC131],-2.1 (inactive),-0.614 (inactive),-0.545 (inactive)
CAEVVTGTWVAGNASASA [HC142],-0.000356 (inactive),-0.439 (inactive),1.54

Sequence,furin cleavage Z-score (7.5 min),furin cleavage Z-score (15 min),furin cleavage Z-score (30 min)
CAVVMCSMSYAGNASASA [HC2026],-0.445 (inactive),0.764 (inactive),0.688 (inactive)
CAAKRRTKRDAGNASASA [FS-1509],13.3 (active),12.3 (active),8.72 (active)
CAVVNTTKRDAGNASASA [FS-967],0.253 (inactive),1.14,0.849 (inactive)
CAVKKRTKRDAGNASASA [FS-1579],13.7 (active),14.1 (active),11.3 (active)
CAMEMEECSQAGNASASA [HC1786],0.949 (inactive),-0.743 (inactive),0.205 (inactive)
CAWPTRRRRLAGNASASA [FS-109],8.56 (active),10.6 (active),9.39 (active)
CAQGERSRRLAGNASASA [FS-282],0.753 (inactive),4.38 (active),1.23
CAQDVRCRRLAGNASASA [FS-478],1.46,1.58,0.0369 (inactive)
CAMEECSQRLAGNASASA [HC1753],0.426 (inactive),-0.514 (inactive),1.09
CALRGRSRRLAGNASASA [FS-135],3.28,5.92 (active),6.35 (active)
CACRARRRRLAGNASASA [FS-16],9.49 (active),9.51 (active),8.36 (active)
CAIYQCCDLDAGNASASA [HC1490],-1.27 (inactive),-0.493 (inactive),-0.515 (inactive)
CAPCTINYTIAGNASASA [HC470],-0.109 (inactive),-0.36 (inactive),-0.753 (inactive)
CAEFEVPCHRAGNASASA [HC2447],1.12,0.425 (inactive),0.814 (inactive)
CAEPARRRRLAGNASASA [FS-1193],3.5 (active),3.06,4.29 (active)
CALRQRRRRLAGNASASA [FS-1233],7.25 (active),8.53 (active),7.51 (active)
CAGRGRRRRLAGNASASA [FS-1204],0.638 (inactive),1.19,1.19
CASTVCSAHLAGNASASA [HC2510],0.637 (inactive),0.629 (inactive),0.755 (inactive)
CAALNRTGRSAGNASASA [FS-748],9.18 (active),11.6 (active),9.72 (active)
CAMLAEQFKQAGNASASA [HC1022],1.62,-0.39 (inactive),0.514 (inactive)
CATCNRRKKEAGNASASA [FS-1492],0.181 (inactive),1.51,1.86
CASRVRTGRSAGNASASA [FS-1417],9.44 (active),9.57 (active),7.69 (active)
CAALNRRKKQAGNASASA [FS-747],3.62 (active),5.46 (active),3.99 (active)
CAELSRTGRSAGNASASA [FS-22],3.94 (active),5.44 (active),5.19 (active)
